In the supplement of paper PMC10127200:
Where a name gives a salt, the structure may show the parent alone.

The molecules below were run on HEPG2 (assay: Euclidean distance of Cell Painting phenotypic profile (signed KS, 77 features) to DMSO centroid (dimensionless distance); 5 or 10 uM (library dependent); higher = stronger phenotypic change vs DMSO (phenoactivity)). Conditions: 48 h.
Summary of the method: (§1)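 Five cancer lines, together with a healthy fibroblast line, received library compounds for 48 h at a library-dependent 10 or 5 uM and 0.1% DMSO final. Harmony then derived 77 features from confocal 20X images (9 fields/well) of the stained cells, scoring each as a signed Kolmogorov-Smirnov statistic against same-plate vehicle wells. After plate-position correction, correlation weighting and replicate averaging at the top dose, phenoactivity was taken as each profile's Euclidean distance to the median vehicle profile.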

Row | SMILES | Euclidean distance
1 | CCC(CC)CC1(C(=O)Nc2ccccc2SC(=O)C(C)C)CCCCC1 | 0.428
2 | Brc1c(NC2=NCCN2)ccc2nccnc12 [Brimonidine Tartrate] | 0.644
3 | Cc1cc(C)c(Nc2ccnc(Nc3ccc(C#N)cc3)n2)c(C)c1 [Dapivirine (TMC120)] | 3.09
4 | N=C(N)NC(=O)Cc1c(Cl)cccc1Cl [Guanfacine Hydrochloride] | 0.41
5 | CO[C@H]1C[C@@H]2CC[C@@H](C)[C@@](O)(O2)C(=O)C(=O)N2CCCC[C@H]2C(=O)O[C@H]([C@H](C)C[C@@H]2CC[C@@H](OCCO)[C@H](OC)C2)CC(=O)[C@H](C)/C=C(\C)[C@@H](O)[C@@H](OC)C(=O)[C@H](C)C[C@H](C)/C=C/C=C/C=C/1C [Everolimus (RAD001)] | 1.73

What follows are molecules tested on OVCAR4 in the same assay as above. Conditions: 48 h.
Summary of the method: as §1

Row | SMILES | Euclidean distance
6 | O=C1c2cccc(O)c2C(=O)c2c(O)cccc21 [Danthron] | 1.12
7 | Cc1c(-c2cnccn2)ssc1=S [Oltipraz] | 1.3
8 | CO[C@H]1/C=C/O[C@@]2(C)Oc3c(C)c(O)c4c(O)c(c(/C=N/N5CCN(C)CC5)c(O)c4c3C2=O)NC(=O)/C(C)=C\C=C\[C@H](C)[C@H](O)[C@@H](C)[C@@H](O)[C@@H](C)[C@H](OC(C)=O)[C@@H]1C [Rifampin] | 1.14
9 | C/C(=N\NC(=S)N1CCC1)c1ccccn1 | 4.89
10 | Cc1nnc(SCC2=C(C(=O)O)N3C(=O)[C@@H](NC(=O)Cn4cc(Cl)c(=O)c(Cl)c4)[C@H]3SC2)s1 [Cefazedone] | 0.862
11 | CC(=O)OCC[N+](C)(C)C [Acetylcholine iodide] | 1.19
12 | CCCC(=O)Nc1cccc(NC(=O)c2ccccc2Br)c1 | 0.946
13 | Nc1ncn([C@@H]2O[C@H](CO)[C@@H](O)[C@H]2O)c(=O)n1 [Azacitidine] | 1.33
14 | O=C(/C=C/C#Cc1cccc(NS(=O)(=O)c2ccccc2)c1)NO [Oxamflatin] | 3.64
15 | CNCCc1ccccn1 [Betahistine mesylate] | 0.933
16 | COc1ccc2cc([C@H](C)C(=O)O)ccc2c1 [Naproxen] | 1.28
17 | OCC(O)CN1CCN(c2ccccc2)CC1 (centres undefined) [Dropropizine] | 1.98
18 | C=CC(=O)Nc1cccc(Nc2nc(Nc3ccc(N4CCN(C(C)=O)CC4)cc3OC)ncc2C(F)(F)F)c1 | 0.883
19 | C/C(=C\c1ccc(C(=O)O)cc1)c1ccc2c(c1)C(C)(C)CCC2(C)C [TTNPB (Arotinoid Acid)] | 1.35
20 | COc1cc2nc(N3CCN(C(=O)C4CCCO4)CC3)nc(N)c2cc1OC (centres undefined) [Terazosin HCl] | 1.01
21 | C=C1/C(=C\C=C2/CCC[C@]3(C)[C@@H]([C@H](C)CCCC(C)C)CC[C@@H]23)C[C@@H](O)C[C@@H]1O [Alfacalcidol] | 1.5
22 | COc1ncc(-c2ccc3nccc(-c4ccnnc4)c3c2)cc1NS(=O)(=O)c1ccc(F)cc1F | 3.04
23 | CNC(=O)CN(CCN(CCN(CC(=O)[O-])CC(=O)NC)CC(=O)[O-])CC(=O)[O-].O.[Gd+3] [Gadodiamide Hydrate] | 0.986
24 | CC(C)Cc1ccc(C(C)C(=O)O)cc1 (centres undefined) [Ibuprofen] | 0.689
25 | O=C1[C@H]2CCCC[C@H]2C(=O)N1CCCCN1CCN(c2nsc3ccccc23)CC1 [Perospirone hydrochloride] | 1.36

Row | SMILES | Euclidean distance
26 | CC(=O)Oc1cc(C(C)C)c(OCCN(C)C)cc1C [Moxisylyte hydrochloride] | 0.608
27 | OCc1cc([C@@H](O)CNCCCCCCOCCOCc2c(Cl)cccc2Cl)ccc1O [Vilanterol Trifenate] | 1.76
28 | CC[C@H]1OC(=O)[C@H](C)[C@@H](O[C@H]2C[C@@](C)(OC)[C@@H](O)[C@H](C)O2)[C@H](C)[C@@H](O[C@@H]2O[C@H](C)C[C@H](N(C)C)[C@H]2O)[C@](C)(O)C[C@@H](C)CN(C)[C@H](C)[C@@H](O)[C@]1(C)O [Azithromycin] | 1.08
29 | CN(C)C1CCN(C(=O)c2ccc(NC(=O)Nc3ccc(-c4nc(N5CCOCC5)nc(N5CCOCC5)n4)cc3)cc2)CC1 | 3.62
30 | O=C(O)C1(C(=O)O)CCC1.[NH2-].[NH2-].[Pt+2] [Carboplatin] | 2.66
31 | O=C(N/N=C/c1ccc(O)c(O)c1)c1cc2ccccc2cc1O [Dynasore] | 0.791
32 | C[C@@H](NC(=O)c1ncnc(N)c1Cl)c1ncc(C(=O)Nc2cc(C(F)(F)F)c(Cl)cn2)s1 | 1.52
33 | CCCC(CCC)C(=O)O [Valproic acid sodium salt (Sodium valproate)] | 0.959
34 | Clc1ccc(C(Cn2ccnc2)OCc2csc3c(Cl)cccc23)c(Cl)c1 (centres undefined) [Sertaconazole nitrate] | 1.61
35 | Cc1cc(Nc2ccc(NC(=O)c3ccc(Nc4ccnc5ccccc45)cc3)cc2)nc(N)n1 | 3.29
36 | C=C1/C(=C\C=C2/CCC[C@]3(C)[C@@H]([C@H](C)/C=C/[C@@H](O)C4CC4)CC[C@@H]23)C[C@@H](O)C[C@@H]1O [Calcipotriene] | 1.51
37 | CONC(=O)c1ccccc1Nc1cc(Nc2cc(C)nn2C(C)C)ncc1Cl | 1.5
38 | O=C1OC2(c3ccc(O)cc3Oc3cc(O)ccc32)c2ccccc21 [Fluorescein] | 1.27
39 | C[C@H]1[C@H](NC(=O)/C(=N\OC(C)(C)C(=O)O)c2csc(N)n2)C(=O)N1S(=O)(=O)O [Aztreonam] | 1.53
40 | CCC(CC)CC1(C(=O)Nc2ccccc2SC(=O)C(C)C)CCCCC1 | 0.986
41 | Brc1c(NC2=NCCN2)ccc2nccnc12 [Brimonidine Tartrate] | 0.833
42 | Cc1cc(C)c(Nc2ccnc(Nc3ccc(C#N)cc3)n2)c(C)c1 [Dapivirine (TMC120)] | 2.01
43 | N=C(N)NC(=O)Cc1c(Cl)cccc1Cl [Guanfacine Hydrochloride] | 0.929
44 | CO[C@H]1C[C@@H]2CC[C@@H](C)[C@@](O)(O2)C(=O)C(=O)N2CCCC[C@H]2C(=O)O[C@H]([C@H](C)C[C@@H]2CC[C@@H](OCCO)[C@H](OC)C2)CC(=O)[C@H](C)/C=C(\C)[C@@H](O)[C@@H](OC)C(=O)[C@H](C)C[C@H](C)/C=C/C=C/C=C/1C [Everolimus (RAD001)] | 1.9
